# Measured values published in the supplement of paper PMC7724964.
# T1: CD2BP2 256-341 GYF (domain begin residue: 256, domain end residue: 341), O95400
# T1 chain: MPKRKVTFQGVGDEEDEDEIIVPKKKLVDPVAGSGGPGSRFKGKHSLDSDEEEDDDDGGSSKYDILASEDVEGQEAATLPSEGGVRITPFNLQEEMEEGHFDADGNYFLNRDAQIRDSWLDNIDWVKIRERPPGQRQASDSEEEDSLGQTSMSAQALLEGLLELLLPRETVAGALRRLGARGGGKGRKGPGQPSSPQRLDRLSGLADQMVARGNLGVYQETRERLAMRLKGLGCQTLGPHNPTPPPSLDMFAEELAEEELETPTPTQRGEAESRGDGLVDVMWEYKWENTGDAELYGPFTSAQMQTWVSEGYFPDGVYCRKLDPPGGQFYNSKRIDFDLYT
# T2: CLTC 1-363 Clathrin_propel+Clathrin-link (domain begin residue: 1, domain end residue: 363), Q00610
# T2 chain: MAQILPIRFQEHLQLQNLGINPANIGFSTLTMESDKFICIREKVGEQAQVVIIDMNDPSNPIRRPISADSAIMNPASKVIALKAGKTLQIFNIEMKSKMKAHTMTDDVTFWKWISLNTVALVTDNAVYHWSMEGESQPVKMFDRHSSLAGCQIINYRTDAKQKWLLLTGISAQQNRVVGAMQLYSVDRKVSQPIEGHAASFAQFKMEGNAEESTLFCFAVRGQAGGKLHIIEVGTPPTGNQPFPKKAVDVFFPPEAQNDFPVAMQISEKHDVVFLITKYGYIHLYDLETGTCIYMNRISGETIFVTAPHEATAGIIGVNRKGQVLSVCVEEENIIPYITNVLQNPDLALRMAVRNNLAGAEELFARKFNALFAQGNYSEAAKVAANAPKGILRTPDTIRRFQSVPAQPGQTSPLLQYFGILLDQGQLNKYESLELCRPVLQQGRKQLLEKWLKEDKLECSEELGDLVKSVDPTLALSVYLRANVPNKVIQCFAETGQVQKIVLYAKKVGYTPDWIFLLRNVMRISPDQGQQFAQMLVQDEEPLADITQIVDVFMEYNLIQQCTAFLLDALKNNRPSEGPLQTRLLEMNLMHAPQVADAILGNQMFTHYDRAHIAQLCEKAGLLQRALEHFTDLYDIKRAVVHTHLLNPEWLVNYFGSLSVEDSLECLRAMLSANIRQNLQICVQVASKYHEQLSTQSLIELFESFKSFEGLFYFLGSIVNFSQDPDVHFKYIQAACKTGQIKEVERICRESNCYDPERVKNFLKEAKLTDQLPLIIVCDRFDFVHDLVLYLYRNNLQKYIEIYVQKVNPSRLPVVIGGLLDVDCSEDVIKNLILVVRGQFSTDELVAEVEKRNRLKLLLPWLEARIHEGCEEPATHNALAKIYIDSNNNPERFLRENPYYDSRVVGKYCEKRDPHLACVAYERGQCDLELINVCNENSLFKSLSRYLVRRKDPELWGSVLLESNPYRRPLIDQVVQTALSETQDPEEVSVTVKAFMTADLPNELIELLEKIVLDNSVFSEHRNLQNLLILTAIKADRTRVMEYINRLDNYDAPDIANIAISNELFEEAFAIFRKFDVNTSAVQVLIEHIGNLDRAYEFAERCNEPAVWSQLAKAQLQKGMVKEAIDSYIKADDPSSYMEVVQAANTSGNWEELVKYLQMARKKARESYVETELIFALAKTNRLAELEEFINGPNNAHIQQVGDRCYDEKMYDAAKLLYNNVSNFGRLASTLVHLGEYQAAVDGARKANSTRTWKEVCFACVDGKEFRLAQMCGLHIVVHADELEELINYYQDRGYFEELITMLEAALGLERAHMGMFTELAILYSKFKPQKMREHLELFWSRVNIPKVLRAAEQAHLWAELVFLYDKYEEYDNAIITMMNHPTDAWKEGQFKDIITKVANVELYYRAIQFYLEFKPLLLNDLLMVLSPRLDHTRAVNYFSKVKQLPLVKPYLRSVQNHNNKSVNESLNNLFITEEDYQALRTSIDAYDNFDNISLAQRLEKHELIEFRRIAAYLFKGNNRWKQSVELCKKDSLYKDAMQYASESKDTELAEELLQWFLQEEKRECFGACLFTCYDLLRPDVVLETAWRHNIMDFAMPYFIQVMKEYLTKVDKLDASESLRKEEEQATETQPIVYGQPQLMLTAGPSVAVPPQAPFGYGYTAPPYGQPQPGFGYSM
# T3: GIGYF2 507-602 GYF (domain begin residue: 507, domain end residue: 602), Q6Y7W6
# T3 chain: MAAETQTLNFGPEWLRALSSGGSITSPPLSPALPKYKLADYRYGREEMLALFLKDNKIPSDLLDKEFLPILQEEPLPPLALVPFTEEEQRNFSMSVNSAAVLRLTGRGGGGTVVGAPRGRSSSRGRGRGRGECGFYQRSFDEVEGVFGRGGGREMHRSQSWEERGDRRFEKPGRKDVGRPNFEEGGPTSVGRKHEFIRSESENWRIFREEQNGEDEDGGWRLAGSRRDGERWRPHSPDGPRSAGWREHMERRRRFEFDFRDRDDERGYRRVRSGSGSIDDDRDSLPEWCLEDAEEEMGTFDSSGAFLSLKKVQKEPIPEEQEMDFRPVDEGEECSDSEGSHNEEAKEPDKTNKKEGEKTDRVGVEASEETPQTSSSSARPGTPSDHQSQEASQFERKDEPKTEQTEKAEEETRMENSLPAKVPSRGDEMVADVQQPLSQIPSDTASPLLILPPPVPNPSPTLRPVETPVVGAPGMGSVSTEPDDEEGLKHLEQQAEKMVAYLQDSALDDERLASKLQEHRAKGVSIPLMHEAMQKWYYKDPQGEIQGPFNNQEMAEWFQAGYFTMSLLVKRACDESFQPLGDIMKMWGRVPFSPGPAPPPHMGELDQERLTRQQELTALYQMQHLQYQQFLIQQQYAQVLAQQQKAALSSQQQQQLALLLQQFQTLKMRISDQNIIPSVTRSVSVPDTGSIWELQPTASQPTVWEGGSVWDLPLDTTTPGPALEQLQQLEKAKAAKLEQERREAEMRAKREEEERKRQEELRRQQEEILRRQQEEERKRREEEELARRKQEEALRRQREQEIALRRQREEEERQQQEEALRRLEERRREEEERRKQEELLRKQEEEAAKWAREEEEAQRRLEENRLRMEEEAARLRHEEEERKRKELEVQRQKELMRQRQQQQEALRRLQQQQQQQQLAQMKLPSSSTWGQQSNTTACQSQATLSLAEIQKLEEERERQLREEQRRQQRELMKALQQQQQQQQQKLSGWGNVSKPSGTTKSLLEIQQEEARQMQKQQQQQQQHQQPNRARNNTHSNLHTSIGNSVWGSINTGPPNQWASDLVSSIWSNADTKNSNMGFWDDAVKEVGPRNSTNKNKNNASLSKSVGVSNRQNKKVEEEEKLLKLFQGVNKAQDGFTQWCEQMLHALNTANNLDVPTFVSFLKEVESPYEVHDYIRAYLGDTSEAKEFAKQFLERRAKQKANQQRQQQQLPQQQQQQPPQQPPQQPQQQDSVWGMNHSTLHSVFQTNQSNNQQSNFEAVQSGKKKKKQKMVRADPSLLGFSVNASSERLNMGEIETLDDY
# How the values were obtained:
# Assay in all cases: phage ELISA signal ratio (GST-PRM binding over GST background); higher = stronger binding of peptide-phage to the PRM
# [1] = target: T1, CD2BP2 256-341 GYF (domain begin …
# Procedure: (§1)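 Phage-displayed random hexadecapeptides (Cys-free, flanked by invariant Gly linkers, fused to the M13 P8 major coat protein) were selected over 5 rounds against GST-fused human PRM domains. Individual clones from rounds 4-5 were tested by phage ELISA, and positive clones binding the target but not GST were sequenced. Values are the ELISA signal ratio of target over background (GST); the background signal is given separately.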
# [2] = target: CKS1B 1-79 CKS (domain begin residue: 1, domain end residue: 79), P61024
# Procedure: as §1
# [3] = target: T2, CLTC 1-363 …
# Procedure: as §1
# [4] = target: CBX3 109-173 Chromo_shadow (domain begin residue: 109, domain end residue: 173), Q13185
# Procedure: as §1
# [5] = target: T3, GIGYF2 507-602 GYF (domain begin …
# Procedure: as §1
# [6] = target: CBX5 109-173 Chromo_shadow (domain begin residue: 109, domain end residue: 173), P45973
# Procedure: as §1
# Chain of CKS1B 1-79 CKS (domain begin residue: 1, domain end residue: 79), P61024 (P61024 whole entry): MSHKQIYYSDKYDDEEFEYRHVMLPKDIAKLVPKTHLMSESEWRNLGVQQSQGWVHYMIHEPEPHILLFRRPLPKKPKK
# Chain of CBX3 109-173 Chromo_shadow (domain begin residue: 109, domain end residue: 173), Q13185 (Q13185 whole entry): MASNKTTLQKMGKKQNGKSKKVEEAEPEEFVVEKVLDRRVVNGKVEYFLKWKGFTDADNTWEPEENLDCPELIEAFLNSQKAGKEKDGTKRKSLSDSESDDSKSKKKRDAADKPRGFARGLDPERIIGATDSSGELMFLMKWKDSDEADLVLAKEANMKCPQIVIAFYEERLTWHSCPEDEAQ
# Chain of CBX5 109-173 Chromo_shadow (domain begin residue: 109, domain end residue: 173), P45973 (P45973 whole entry): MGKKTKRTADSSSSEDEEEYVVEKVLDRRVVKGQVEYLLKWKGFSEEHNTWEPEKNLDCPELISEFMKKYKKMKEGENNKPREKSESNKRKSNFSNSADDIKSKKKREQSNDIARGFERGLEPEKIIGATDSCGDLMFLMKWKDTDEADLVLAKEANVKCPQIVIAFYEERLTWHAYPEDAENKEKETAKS
binder,measurement,setting,value
YPYPPGWDSNYAQRVE,phage ELISA signal ratio,[1],19.2
IDYESIFYEGMHWHTL,phage ELISA signal ratio,[2],22.1
VSYPLVDLSDWHMWTN,phage ELISA signal ratio,[3],20.8
TIPPGYFKWVGEVRDE,phage ELISA signal ratio,[1],16.3
DLMWWPETELHQGSWS,phage ELISA signal ratio,[3],17.3
EDPTLKVGHPPGWSFK,phage ELISA signal ratio,[1],17.6
LNWWTYEELQDLEQFT,phage ELISA signal ratio,[2],22.8
MTWTATWYASDPYMEV,phage ELISA signal ratio,[2],28.8
GWEPQWFPSEHLADGN,phage ELISA signal ratio,[2],7.45
GHPPGWSEFGWEHLVI,phage ELISA signal ratio,[1],16.2
SDGDLIWWDWAYNAEQ,phage ELISA signal ratio,[3],15.9
QEFMSISYPPGMPQDP,phage ELISA signal ratio,[1],14.4
NSMSYMDIVWHSFDTI,phage ELISA signal ratio,[2],19.2
PPPGYSKWTWSVQERV,phage ELISA signal ratio,[1],14.2
GMSPLIEWPEEWWWLD,phage ELISA signal ratio,[3],21
MDSWHYDMIPGEWLRV,phage ELISA signal ratio,[2],34.3
WDGQAWHLSDPYLWEM,phage ELISA signal ratio,[2],17.9
SQPEQMQWHTYDPYDL,phage ELISA signal ratio,[2],30.4
TAPPGYGARYMETPYV,phage ELISA signal ratio,[1],16.9
QQWDPSWYYPQELVKM,phage ELISA signal ratio,[2],20.5
WPNLEWMWDDEDMQFH,phage ELISA signal ratio,[3],15.5
WQATDYPQQPPPGWKE,phage ELISA signal ratio,[1],18.9
MEEPPGYRLNMYAMSY,phage ELISA signal ratio,[1],17.5
HWIDSWEGFRARVIPS,phage ELISA signal ratio,[4],12.6
EPPGWEVRQPGMVQVQ,phage ELISA signal ratio,[1],16.9
same,phage ELISA signal ratio,[5],17.5
QFLPTTWQDYLLYMDQ,phage ELISA signal ratio,[6],3.39
RDEAHMEWHFPSIWLT,phage ELISA signal ratio,[4],16.2
HDVWASSWNWDDFRLN,phage ELISA signal ratio,[4],12.7
GPLAWFLEDPYSSRVG,phage ELISA signal ratio,[2],11.1
